CHT allo act: CHT positive allosteric modulators, primary screen, cell-based, membrane potential dye, choline EC20. High affinity choline transporter 1 (Homo sapiens), Q9GZV3. CHT-expressing cells; hits give high values; LV-AA mutant CHT in HEK293 cells. B-score at 10 µM. hit rate 0.49% among 310,000;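 active = initial fluorescence not abnormally high and integrated response B-score, plate-corrected, over 3 SD above library mean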
ALR inh: inhibitors of human ALR sulfhydryl oxidase, primary screen, biochemical, H2O2 detection, HRP-luminol luminescence, single point; purified ALR, DTT oxidation; inhibition, % (test concentration not listed); hit rate 3.8% among 290,000; FAD-linked sulfhydryl oxidase ALR (Homo sapiens), P55789;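 active = mean replicate inhibition above about 79%, with every replicate also reaching it, limit read from the data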
CHT block: inhibitors of human choline transporter CHT | CHT-expressing cells, membrane potential dye, choline response; hits give low values | B-score at 10 µM | hit rate 0.86% among 310,000;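 active = B-score over 3 SD under the library average, and starting fluorescence ratio not unusually high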;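 note: choline stimulus applied at its EC90 after an EC20 pre-addition; B-score computed on integrated fluorescence ratio after choline addition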
PREPL inhibitor: PREPL enzyme inhibitors, primary screen, biochemical, fluorescence polarization | hit rate 0.68% among 320,000 | Prolyl endopeptidase-like (Homo sapiens), Q4J6C6 | inhibition, % at 5.96 µM | AID 2751, 2010 | recombinant PREPL, fluorescence polarization activity-based probe; in the data active = inhibition above about 43%
Target sequence (Q4J6C6 whole entry, looked up): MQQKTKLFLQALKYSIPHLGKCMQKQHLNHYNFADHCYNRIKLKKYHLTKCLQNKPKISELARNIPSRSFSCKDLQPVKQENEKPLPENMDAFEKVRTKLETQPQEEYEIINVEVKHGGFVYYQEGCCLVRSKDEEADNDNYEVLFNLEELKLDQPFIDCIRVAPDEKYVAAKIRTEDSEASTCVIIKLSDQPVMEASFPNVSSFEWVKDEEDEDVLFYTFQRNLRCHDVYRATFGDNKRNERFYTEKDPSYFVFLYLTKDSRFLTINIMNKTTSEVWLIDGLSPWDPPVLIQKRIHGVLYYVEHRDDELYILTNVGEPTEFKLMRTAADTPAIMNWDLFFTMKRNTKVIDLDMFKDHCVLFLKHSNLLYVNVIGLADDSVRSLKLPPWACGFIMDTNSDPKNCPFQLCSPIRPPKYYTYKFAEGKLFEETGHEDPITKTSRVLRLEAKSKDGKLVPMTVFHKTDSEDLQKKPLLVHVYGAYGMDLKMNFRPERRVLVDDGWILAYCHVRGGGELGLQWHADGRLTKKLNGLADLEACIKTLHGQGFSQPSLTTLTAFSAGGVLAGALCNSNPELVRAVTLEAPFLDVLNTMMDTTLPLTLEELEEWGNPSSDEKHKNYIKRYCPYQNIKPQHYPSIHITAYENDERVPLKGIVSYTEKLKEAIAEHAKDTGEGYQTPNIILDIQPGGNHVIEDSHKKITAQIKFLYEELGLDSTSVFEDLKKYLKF
AI-2 QS mod: Vibrio harveyi AI-2 quorum sensing modulators, primary screen, JMH597 strain, luminescence/OD600 ratio. Vibrio harveyi JMH597 AI-2 luminescence/OD600 ratio, 9 h; hits give low values; strain lacks LuxN and CqsS sensors; 0 = neutral-control median. activity change, % at 7.5 µM. hit rate 0.4% among 300,000. AID 2094, 2009; in the data active = activity change below about -75%, passing the limit was not always enough;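 note: luminescence divided by OD600 gain over 9 h not by final OD600 alone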
Of the large screens only hits and unclear results are named; the others gave an inactive call. Sampled rows, rich in hits. Any-hit rate of the full collection: about 5%.

COC(=O)NCC(c1ccco1)N1CCN(c2ccc(OC)cc2)CC1 (centres undefined)	ALR inh 89
CCC(CC)NC(=O)COn1nnc2ccc(S(=O)(=O)N3CCOCC3)cc21	none
CSC1=NSC2=NC(=O)/C(=C/c3coc4ccccc4c3=O)C(=N)N12	ALR inh 98 (no result: AI-2 QS mod)
O=C(N/N=C/c1ccc(OC(=O)c2ccccc2)c([N+](=O)[O-])c1)c1ccc(O)cc1	ALR inh 94.0
Cc1cc(C)c2c(N)c(C(=O)N/N=C/c3cccnc3)sc2n1	none
O=C(O)CCC(=O)Nc1ccc(C(=O)OCC(=O)c2ccc(Cl)cc2Cl)cc1	ALR inh 96
O=C(O)c1ccc(NC(=S)Nc2ccccc2)cc1	ALR inh 98.8
COc1ccc([C@H]2CC(=O)C=C(c3ccc(Cl)c(C(F)(F)F)c3)C2)cc1	none (no result: CHT allo act, CHT block, AI-2 QS mod)
CCCn1c(=O)n(CC(=O)NCC2CCCO2)c(=O)c2c3c(sc21)COC(C)(C)C3 (centres undefined)	none
COC(=O)C(C)Sc1nnc(Cc2cc(=O)[nH]c(=O)[nH]2)n1-c1cc(C)ccc1C (centres undefined)	ALR inh 91
O=C(c1ccc2c(c1)CCN2S(=O)(=O)c1ccccc1)N1CCN(c2ccccc2F)CC1	none
CS(=O)(=O)c1cccc(C(=O)Nc2cccc(-c3nc4ccccc4[nH]3)c2)c1	ALR inh 99
COC(=O)c1ccccc1OCC(=O)N1CCN(c2ccc(F)cc2)CC1	none
COc1ccc(CNc2nc3ccccc3n2Cc2ccc(C)cc2)cc1OC	none
Clc1ccccc1C1SCC2Nc3ccccc3CN21 (centres undefined)	ALR inh 98
Cc1nc2ccc(-c3nc4cc(N)ccc4o3)cc2[nH]1	ALR inh 98.3
CCOc1ccc2nc(NC(=O)CS(=O)(=O)c3ccc(C)cc3)sc2c1	ALR inh 81
CCOc1cc(/C=N/NC(=O)CCn2nnc3ccccc32)ccc1O	ALR inh 100
COc1ccc(/C=C2\C(=N)N3N=C(CC(=O)N4CCCCC4)SC3=NC2=O)cc1	ALR inh 80.3
Cc1c(CCC(=O)O)c(=O)oc2cc3occ(-c4ccc(Cl)cc4)c3cc12	none
O=C1CC(c2ccc(F)cc2)CC2=C1C(c1ccc([N+](=O)[O-])o1)Nc1ccccc1N2 (centres undefined)	none (no result: ALR inh)
O=S(=O)(Nc1ccc(O)c2ccccc12)c1cccs1	ALR inh 99
N#Cc1c(N2CCCCC2)nc(N)c2c(N)nc3c(c12)CC(c1ccccc1)O3 (centres undefined)	none
COc1cc(/C=N/NC(=O)CN(Cc2ccco2)S(=O)(=O)c2ccccc2)ccc1O	ALR inh 100
Cc1ccccc1-n1c(-c2ccoc2C)n[nH]c1=S	none (no result: ALR inh)
N#CCC(=O)Nc1ccc(C(=O)OCC(=O)N(Cc2ccccc2)C2CCS(=O)(=O)C2)cc1 (centres undefined)	ALR inh 100
O=C1CCCCN1CC(=O)N1CCCC(Nc2ccc(F)cc2)C1 (centres undefined)	ALR inh 91
Cc1ccn(CC(=O)N2CCCC(Nc3ccc(F)c(F)c3)C2)n1 (centres undefined)	none
Nc1ccccc1Nc1c(F)c(F)nc(F)c1Cl	ALR inh 98
O=C(Nc1ccccc1C(=O)O)c1cccc(F)c1	none (no result: ALR inh)
COC(=O)c1sc(-c2ccc(C(C)(C)C)cc2)cc1NC(=O)COCC(=O)O	ALR inh 98
O=C(N/N=C/c1ccc(O)c(O)c1)c1cccc(S(=O)(=O)N2CCCCC2)c1	ALR inh 99.0 (no result: AI-2 QS mod)
CCCOc1ccc(-c2nc(N3CCN(CC)CC3)c3ccccc3n2)cc1	none
COCCn1c(=S)[nH]c2cc(C(=O)N3CCc4ccccc43)ccc2c1=O	AI-2 QS mod -78
CCC(C)c1ccc(O)c(NC(=O)c2cccnc2)c1 (centres undefined)	ALR inh 95
O=C(NC(=S)Nc1ccc(O)cc1)c1cncc(Br)c1	ALR inh 98.9
Clc1ccccc1-c1nnc(-c2ccccc2Cl)o1	none
Cc1cccc(-n2c(-c3ccncc3)n[nH]c2=S)c1	ALR inh 91.5
N=C1/C(=C/c2cccs2)C(=O)N=C2SN=C(SCc3ccccc3)N12	ALR inh 96
Brc1ccc(-c2cnc3n2CCCC3)cc1	none
CC(=O)Nc1ccc(N/C(N)=N/c2nc(C)cc(C)n2)cc1	none
CCN1CCSc2ccc(C(=O)NCc3ccccc3Br)cc21	none
N#Cc1ccc(OCC(=O)N(C2CCCCC2)C2CCS(=O)(=O)C2)cc1 (centres undefined)	none (no result: CHT allo act, CHT block, AI-2 QS mod)
COc1ccc(-c2nc(CS(=O)CC(=O)N3CCN(C)CC3)c(C)o2)cc1 (centres undefined)	ALR inh 99
Cc1cccc(Nc2nc(-c3ccc(O)cc3O)cs2)n1	ALR inh 96.8 (no result: AI-2 QS mod)
Cc1ccc(N2CCC(N3CCN(C)C(CCO)C3)CC2)cc1 (centres undefined)	ALR inh 99
CCC1CCc2sc(C(=O)N3CCCN(C)CC3)cc2C1 (centres undefined)	none
O=C(NNC(=O)C1CCCO1)c1ccc(F)cc1 (centres undefined)	none
COC(=O)c1ccccc1NC(=S)NC(=O)c1ccccc1	ALR inh 98.2, AI-2 QS mod inconclusive
O=C(O)CCn1cc(-c2ccc(Cl)cc2)nc1-c1ccncc1	ALR inh 77 (no result: AI-2 QS mod)
CN1C(=O)CC(C(=O)O)SC1=Nc1cc(Cl)c(O)c(Cl)c1 (centres undefined)	ALR inh 99
O=C(NCc1cccc(C(F)(F)F)c1)C1CC(c2ccccc2C(F)(F)F)=NO1 (centres undefined)	none (no result: ALR inh)
COc1cc(/C=N/NC(=O)NC2CCCCC2)cc(OC)c1O	ALR inh 99
COc1cccc(CCC(=O)Nc2cccc(S(=O)(=O)N3CCCC3)c2)c1OC	none (no result: CHT allo act, ALR inh, CHT block, AI-2 QS mod)
CC1CCCCN1C(=O)COc1ccc(F)cc1 (centres undefined)	none
CCC(CC)C(=O)Nc1cc(C(=O)NCCc2ccccc2)ccc1Cl	none
COc1ccc(Br)cc1/C=N/NC(=O)c1cc(OC)c(OC)c(OC)c1	none
COCCCNC(=S)N/N=C/c1ccc(OC)cc1	none
Cc1cc(C)n(CCc2nc(-c3ccc(C)o3)cs2)n1	ALR inh 95.2
N=c1c2c(n(Cc3ccc(F)cc3)c3c1CCC3)CCCC2	none
C/C(=N\Nc1cc(N2CCOCC2)ncn1)c1ccc(O)cc1	ALR inh 97
CCCNC(=O)C(Cc1ccccc1)NC(=O)Cc1ccccc1 (centres undefined)	none (no result: CHT allo act, CHT block, AI-2 QS mod)
O=C(Nc1ccc(Br)cc1)NC1CCCCCCC1	none
Cc1ccc(Nc2c(N)c(=O)oc3ccccc23)cc1	none (no result: ALR inh)
O=C(NCC1CCCCC1)c1cc(S(=O)(=O)N2CCOCC2)ccc1F	none (no result: CHT allo act, CHT block, AI-2 QS mod)
